Reference: PubChem BioAssay AID1851 (National Center for Advancing Translational Sciences (NCATS), 2009)
Hit rate of the full screen: of about 16,000 compounds, about 5,700 (36%) were called active. Inconclusive results (about 24%) are left out. The call rests on the fitted dose curve; in most records, active means well fitted curve in the direction sought with a large enough effect; inconclusive means small, poorly fitted or top-dose-only effect, or effect the other way; inactive means no such curve, though single readings can be large or run the other way. The list shows a part of the results.

target: Cytochrome P450 1A2 (Homo sapiens) (UniProt P05177); assay: Cytochrome panel assay with activity outcomes; conditions: recombinant CYP, pro-luciferin dealkylation, luminescence, p450-cyp1a2; series mostly up to 57.1 µM
On the % scale 0 is the no-effect control and ±100 the full control effect.

Sequence of Cytochrome P450 1A2 (Homo sapiens) (P05177 whole entry, looked up): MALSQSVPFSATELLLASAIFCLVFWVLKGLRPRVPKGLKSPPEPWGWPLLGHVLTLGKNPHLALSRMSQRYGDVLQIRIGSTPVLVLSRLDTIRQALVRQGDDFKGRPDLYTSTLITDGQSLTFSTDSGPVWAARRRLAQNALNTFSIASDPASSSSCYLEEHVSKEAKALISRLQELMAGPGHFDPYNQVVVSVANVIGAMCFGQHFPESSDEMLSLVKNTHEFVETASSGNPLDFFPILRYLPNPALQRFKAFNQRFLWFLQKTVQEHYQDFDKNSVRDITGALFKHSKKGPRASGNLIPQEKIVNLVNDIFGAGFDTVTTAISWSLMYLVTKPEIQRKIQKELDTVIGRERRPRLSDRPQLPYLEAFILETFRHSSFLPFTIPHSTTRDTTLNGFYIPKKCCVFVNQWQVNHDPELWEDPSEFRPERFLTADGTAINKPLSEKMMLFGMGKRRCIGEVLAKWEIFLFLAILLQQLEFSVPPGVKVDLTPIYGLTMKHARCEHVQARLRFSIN

AC50, active:
O=[n+]1c2c(n([O-])c3cc(F)c(F)cc31)CCCC2 14.1 µM
CC(=O)Nc1ccc([N+](=O)[O-])cn1 17.8 µM
CCc1ccc(-c2ccc(C(=O)C(F)(F)F)[nH]2)cc1 1.12 µM
O=C(C=C1SCCS1)/C=C/c1ccco1 11.2 µM
CCCCNc1cc(=O)oc2ccccc12 0.708 µM
CCOC(=O)c1[nH]c2ccc(OC)cc2c1NC(=O)c1ccc2c(c1)OCO2 2.24 µM
CCCn1c(=O)c2[nH]c(-c3ccccc3)nc2n(CCC)c1=O 0.0794 µM
Cc1ccc2c(CC(=O)OCc3cc(=O)n4c(n3)sc3ccccc34)coc2c1 8.91 µM
Cc1cc(NC(=S)Nc2ccccc2)ccc1Br 5.62 µM
COC(=O)c1sccc1-c1ccc(C(=O)Nc2cccc(Cl)c2)o1 1.41 µM
Cc1cccc2c1Oc1ccccc1[C@@H]2NC(=O)c1ccc([N+](=O)[O-])cc1 1 µM
C=CCn1c(SCc2ccc3c(c2)OCO3)nc2scc(-c3ccco3)c2c1=O 2.51 µM
Clc1ccccc1-c1nc(Nc2ccncc2)c2ccccc2n1 0.501 µM
CN(C)C(=O)c1ccc(-c2cncnc2NCc2cccs2)cc1 20 µM
COCCn1c(=O)cnc2cnc(Nc3ccccc3)nc21 1 µM
COc1ccc2[nH]cc(CCNc3ncncc3-c3ccccc3CN(C)C)c2c1 20 µM
O=C(Nc1ccc2ccccc2c1)c1onc2c1CCCC2 4.47 µM
CCNc1ncc2ncc(=O)n(Cc3cccs3)c2n1 2 µM
Cn1cccc1C(=O)N1CCC2(CCCN(c3ccc(-c4ccccc4)cc3)C2)CC1 15.8 µM
Clc1ccccc1-c1ccc2ncnc(NCc3cccnc3)c2c1 0.158 µM
CCc1ccc(Nc2ncccc2C#N)cc1 1.26 µM
CC(C)=CCC1=C(OCC(=O)O)C(=O)c2ccccc2C1=O 0.501 µM
COCCCNCCCCOc1c(Cl)cc(C)cc1Br 0.562 µM
Cc1cnc(CNc2ccnc(-c3ccccc3Cl)n2)cn1 12.6 µM
CCCNC(=O)c1c(C)cc(=O)oc1C 11.2 µM

AC50, inactive:
CC(C)(CS)C(=O)N1CCC[C@H]1C(=O)O
CCOC(=O)Cn1c(CN(Cc2ccccc2)Cc2ccccc2)nc2c1c(=O)[nH]c(=O)n2C
CC(C)(C)c1cccc(Oc2nn[nH]n2)c1
Nc1nc2c(ncn2COC(CO)CO)c(=O)[nH]1
C[C@@H](CN(C)C)CN1c2ccccc2CCc2ccccc21
CC(C)(C)NC[C@H](O)COc1cccc2c1CCC(=O)N2
C[C@@H]1C[C@H]2[C@H]3C[C@@H](F)C4=CC(=O)C=C[C@]4(C)[C@@]3(Cl)[C@@H](O)C[C@@]2(C)[C@@H]1C(=O)COC(=O)C(C)(C)C
CCn1cnc2sc(C(=O)N3CCN(c4ccc(OC)cc4)CC3)c(C)c2c1=O
COc1cccc2c1OC1(C)CC2/C(=C(\C)O)C(=O)N1 (stereo not drawn)
CO[C@H]1C=CO[C@]2(C)Oc3c(C)c(O)c4c(O)c(c5c(c4c3C2=O)NC2(CCN(CC(C)C)CC2)N=5)=NC(=O)C(C)=CC=C[C@@H](C)[C@@H](O)[C@@H](C)[C@@H](O)[C@@H](C)[C@@H](OC(C)=O)[C@@H]1C
COC(=O)N1CCC2(CCCN(C(=O)Nc3cccc(F)c3)C2)CC1
CC(C)(C)C1CCc2c(C(=O)N/N=C/c3cccs3)csc2C1 (stereo not drawn)
CC(C)CC(c1nnnn1C(C)C)N1CCN(c2ccccc2)CC1 (stereo not drawn)
COc1ccc(CNC(=O)/C=C/c2ccc(OCCCF)cc2)cc1
CON1C(=O)C(=O)N(OC)C(C)(C)C1C (stereo not drawn)
COc1ccc(NC(=O)N2CCCC3(CCN(C(=O)c4cccc(F)c4)CC3)C2)cc1
CN(C(=S)Nc1ccccc1F)C1(c2ccccc2Cl)CCCCC1=O (stereo not drawn)
CC(C)(C)NC(=O)C(Cc1ccccc1)NS(=O)(=O)c1ccc2c(c1)CCC(=O)N2 (stereo not drawn)
CCc1cc(C(c2ccccc2OC)N2CCOCC2)c(NC(=O)c2ccccc2)s1 (stereo not drawn)
Cc1cccc(-c2c3c(=O)n(C)c(=O)n(C)c3cn2C2CCCCC2)c1
CCc1c(C)c(C#N)c2nc3ccccc3n2c1N1CCN(c2cc(C)ccn2)CC1
O=C(Oc1ccccc1)N1CCC2(CC1)CCN(c1ccccc1)CC2
CC(C)NC(=O)N1CCC2(CC1)CCN(S(C)(=O)=O)CC2
O=C(O)Cc1ccc2ocnc2c1

activity, negative = inhibition, inactive:
NS(=O)(=O)c1ccc(NCc2cnc3ccccc3n2)cc1 -18.2% [at 2.29 µM]
Cc1ccc(C(C)C)n1C(=O)OC(C)(C)C 6.74% [at 11.4 µM]
CO/N=C\[C@@H](NS(=O)(=O)c1ccc(C)cc1)[C@H](C)/C=C\CC(=O)OC -9.25% [at 11.4 µM]
COC(=O)[C@H](Cc1ccccc1)NC(=O)[C@@H](C)CO -9.35% [at 11.4 µM]
CCOC(=O)CCN1C(=O)[C@H]2[C@H]3[C@H](O)[C@H](O)C/C(=N/OCc4ccccc4)[C@@H]3CC[C@@H]2C1=O 4.94% [at 11.4 µM]
COC(=O)CCCC(=O)O -7.34% [at 2.29 µM]
CC(=O)OCC(=O)[C@]12OC(C)(C)O[C@@H]1C[C@H]1[C@H]3CC=C4C[C@@H](O)CC[C@]4(C)[C@H]3CC[C@]12C 4.12% [at 11.4 µM]
Oc1cc(O)c2c(c1)O[C@@H](c1ccc(O)c(O)c1)[C@H](O[C@@]1(c3cc(O)c(O)c(O)c3)Oc3cc(O)cc(O)c3[C@H](O)[C@@H]1O)C2 -13.3% [at 11.4 µM]
CC(=O)OC[C@@H]1O[C@H](CCO/N=C(\C)CCN2CCCc3nc(C)c(C)cc32)C=C[C@@H]1OC(C)=O -5.74% [at 11.4 µM]
